PubChem BioAssay (NCI)
This is part of a sample that, as a whole, favours compounds with a hit. Of some 83,000 tested, about 20% had one in any assay.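 96-well plates, one dose, 48 hours. Percent growth reported; active if below 10.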 Activity calls are given as the source filed them.

Experiments:
Experiment in all cases: NCI-60 one-dose screen, 48 h (100 = growth as untreated, 0 = no growth, -100 = all killed)
Conditions in all cases: 10 µM unless noted
[1] = test system: NCI-H23 lung
[2] = test system: NCI-H226 lung
[3] = test system: NCI-H322M lung
[4] = test system: HOP-62 NSCLC
[5] = test system: NCI-H460 lung
[6] = test system: HOP-92 NSCLC
[7] = test system: NCI-H522 lung
[8] = test system: A549/ATCC NSCLC
[9] = test system: 786-0 renal
[10] = test system: COLO 205 colon
[11] = test system: DU-145 prostate
[12] = test system: K-562 leukemia
[13] = test system: MALME-3M melanoma
[14] = test system: MDA-MB-231 breast
[15] = test system: SF-268 CNS
[16] = test system: SF-295 CNS
[17] = test system: SF-539 CNS
[18] = test system: UACC-257 melanoma
[19] = test system: M14 melanoma
[20] = test system: RXF 393 renal

Measured: growth

CCOC(=O)c1ccc(Nc2sc(C(=O)c3ccc(Br)cc3)c(N)c2C#N)cc1
active: [7] 8.98% | [16] -11.1% | [17] -1.74%
inactive: [1] 45.4% | [2] 56% | [3] 37.9% | [4] 24% | [5] 13.1% | [6] 40.1% | [8] 30.7% | [9] 22.8% | [10] 11.4% | [11] 10.8% | [12] 12.9% | [13] 31.8% | [14] 52.9% | [15] 33.5% | [18] 38.2% | [19] 29.4%

CCN(CC)CCCC(C)NC(=S)N/N=C(\C)c1ccccn1 (stereo unspecified)
inactive: [1] 73.1% | [2] 33.2% | [3] 31.9% | [4] 45.4% | [5] 24.7% | [6] 46.1% | [7] 47.2% | [8] 48.9% | [9] 23.4% | [10] 28.9% | [11] 42.1% | [12] 38.7% | [13] 33.5% | [14] 36.8% | [20] 49.4% | [15] 43.7% | [17] 31.2% | [18] 57.4% | [19] 37.2%

N=C(N)c1nn(C2OC(CO)C(O)C2O)c2nc[nH]c(=O)c12 (stereo unspecified)
inactive: [2] 13.5% | [7] 11.5% | [8] 19.1%
active: [1] -34.1% | [3] 6.64% | [4] -12% | [5] 2.95% | [6] -23.5% | [9] -2.36% | [10] -11.5% | [11] -49.1% | [12] -5.78% | [13] -39.9% | [14] -15.3% | [15] -7.38% | [16] 8.51% | [17] -43.8% | [18] 3.08% | [19] -54.8%

CCN(C(C)=O)c1ccc([N+](=O)[O-])cc1
inactive: [1] 101% | [2] 99.3% | [3] 103% | [4] 95.4% | [5] 104% | [6] 98.7% | [7] 104% | [8] 91.8% | [9] 102% | [10] 110% | [11] 110% | [12] 107% | [13] 101% | [20] 106% | [15] 103% | [16] 108% | [17] 109% | [18] 94.9% | [19] 113%
